BJeLR viability = BJeLR cell viability loss | BJeLR (HRASV12) viability, CellTiter-Glo ATP luminescence, 48 h | inhibition, % (no concentration beside the values) | 300,000 tested, 0.17% active | AID 1554; in the data active means inhibition above about 50%
PrP UTR inh = inhibition of PrP 5' UTR reporter expression. cell-based PrP 5' UTR mRNA reporter, plate reader. inhibition, % (no concentration beside the values). 340,000 tested, 0.35% active; in the data active means inhibition above about 52%; further: 0 = median of the neutral control wells
SSB-PriA inh = K. pneumoniae PriA-SSBct interaction inhibition; 430,000 tested, 0.6% active; AlphaScreen SSBct-PriA binding, biotinylated peptide; inhibition, % at 33 µM; AID 1272365; in the data active means inhibition mostly above about 37%, no sharp cut-off; inactive means mostly below about 20%;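 further: plate controls were negative control peptide for no effect and reference peptide for full effect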
RecA splice inh = inhibitors of M. tuberculosis RecA intein splicing. P9WHJ3. inhibition, % (concentration not given with the values). 290,000 tested, 0.75% active. cell-free RecA intein splicing, fluorescence; in the data active means inhibition above about 30%;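 further: 0% = vehicle wells and 100% = reference inhibitor control wells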
Target sequence (P9WHJ3 whole entry, looked up, canonical isoform): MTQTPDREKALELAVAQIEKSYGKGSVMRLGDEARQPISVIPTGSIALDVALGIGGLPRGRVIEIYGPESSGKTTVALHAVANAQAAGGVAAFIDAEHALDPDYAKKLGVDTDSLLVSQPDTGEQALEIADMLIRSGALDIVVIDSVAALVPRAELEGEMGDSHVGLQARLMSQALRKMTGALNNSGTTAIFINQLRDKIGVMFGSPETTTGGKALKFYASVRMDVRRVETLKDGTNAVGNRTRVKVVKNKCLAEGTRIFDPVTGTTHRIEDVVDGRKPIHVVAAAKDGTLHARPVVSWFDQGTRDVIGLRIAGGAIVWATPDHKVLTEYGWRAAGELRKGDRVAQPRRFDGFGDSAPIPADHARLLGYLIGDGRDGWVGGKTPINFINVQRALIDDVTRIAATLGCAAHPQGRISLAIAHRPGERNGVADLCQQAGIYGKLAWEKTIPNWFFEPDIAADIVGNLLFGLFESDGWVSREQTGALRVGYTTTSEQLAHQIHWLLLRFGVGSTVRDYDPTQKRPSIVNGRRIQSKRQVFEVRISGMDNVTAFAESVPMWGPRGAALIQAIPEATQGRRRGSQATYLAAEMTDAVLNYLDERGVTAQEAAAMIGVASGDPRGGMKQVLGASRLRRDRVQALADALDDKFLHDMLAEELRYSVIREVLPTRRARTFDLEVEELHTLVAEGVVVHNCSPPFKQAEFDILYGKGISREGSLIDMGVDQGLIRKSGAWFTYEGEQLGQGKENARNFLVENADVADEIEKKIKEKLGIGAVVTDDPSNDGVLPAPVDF
PrPC surface inh = inhibitors of human cell surface prion protein PrPC | TR-FRET read-out | 370,000 tested, 0.43% active | P04156 | inhibition, % at 13.8 µM | AID 720596; in the data active means inhibition above about 24%; further: 0% = median of the test wells and 100% = reference compound wells
PfHsp40 rescue = compounds rescuing yeast from Plasmodium falciparum HSP40 toxicity; S. cerevisiae expressing PfHsp40, growth rescue, ATP luminescence; growth rescue, % at 12.5 µM; 340,000 tested, 0.68% active; AID 504582; in the data active means growth rescue above about 28%, passing the limit was not always enough;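 further: yeast W303a lacking pdr1 and pdr3 grown in galactose medium; growth measured after three days at 30 °C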
* marks the source's active call; other numbers are inactive results; i = inactive; . = no result given; ! = not confirmed by another sample. The list is not random: actives were taken first. Their share in the collection is about 1.9%.

SMILES	BJeLR viability	PrP UTR inh	SSB-PriA inh	RecA splice inh	PrPC surface inh	PfHsp40 rescue
C=COC(=O)CSc1snc(SCC(=O)OC)c1C#N	-5.7	-14.6	-13.2	33.2*	5.7	0.6
NNC(=O)CSc1cccc2cccnc12	4.3	-21.1	4.0	0.6	6.7	-0.6
C/C(=N\NC(=S)NCCc1ccccc1)c1cccs1	3.9	-6.1	.	13.2	-5.3	95.9*
O=C(NCc1ccc2c(c1)OCO2)C(=O)NCc1ccc(C(O)c2cccs2)s1 (stereo unspecified)	.	.	4.0	.	.	.
CCN(CC)S(=O)(=O)c1cc(C(=O)Nc2cccnc2)ccc1Cl	5.7	-49.7	7.0	1.6	-6.3	-2.0
Cc1cccc(-n2cc(CN(C)Cc3nccn3C)c(-c3cccc(F)c3)n2)c1	-4.8	-15.5	39.1*	10.3	8.9	-0.4
O=C(NCCCn1ccnc1)C(=O)NCC1OCCCN1S(=O)(=O)c1cccs1 (stereo unspecified)	.	.	11.0	.	.	.
CCCCCc1ccc(OCCC[n+]2ccccc2)c(CCCCC)c1	19.6	-12.0	-2.8	-3.7	7.7	5.7
Cc1nc2ccc(NC(=O)COc3cccc(F)c3)cc2s1	-0.5	-8.4	-11.9	-3.5	-2.2	241.5*
COc1ccc(-c2noc(-c3ccc(CSc4ccccc4)o3)n2)cc1	.	.	-8.0	.	.	.
COC(=O)c1ccccc1NC(=O)COC(=O)CON=C(C)c1ccc2c(c1)OCO2	.	.	-4.7	.	.	.
O=S(=O)(c1cccs1)N1CCN(C(c2ccccc2)c2ccccc2)CC1	.	.	-2.0	.	.	.
Oc1ccc(CSCc2ccccc2)c2cccnc12	.	.	10.3	.	.	.
Cc1cc(C)c2nc(SCC(=O)NCCN3C(=O)CSC3=O)cc(C)c2c1	3.4	-21.5	-14.1	-1.6	2.2	2.7
CCOC(=O)c1cc2c(ccn2C)n1Cc1cc(C)ccc1C	-9.1	-23.4	40.9*	10.9	4.5	-0.6
N#Cc1cccc(C(c2nnnn2C2CCCC2)N2CCC(Cc3ccccc3)CC2)c1 (stereo unspecified)	2.5	-2.5	7.2	6.6	-1.0	0.3
C[C@@H]1C[C@H]2OC(=O)C3(CO3)[C@H]2[C@H](O)[C@]2(C)C(=O)C3OC3[C@@H]12 (stereo partly specified)	72.9*	.	.	18.4	.	.
CCOC(=O)C1=C(c2ccccc2)O/C(=C(\C(=O)OC)C(F)(F)F)S1	3.9	-20.1	-17.3	2.4	-2.9	-1.6
O=[N+]([O-])c1ccccc1S(=O)(=O)NCC(c1cccc2ccccc12)N1CCOCC1 (stereo unspecified)	.	.	37.0*	.	.	.
Cc1ccc2nc(N/N=C\c3ccc([N+](=O)[O-])o3)nc(-c3ccccc3)c2c1	-6.4	1.9	.	42.4*	0.9	0.6
CC(C)Cc1ccc(S(=O)(=O)Nc2ccc3[nH]c(=O)[nH]c3c2)cc1	-1.7	-15.7	-4.9	0.5	10.3	1.9
N=C1CCCN1CC(=O)c1ccc(Br)cc1	-1.8	-11.0	2.2	1.3	0.6	45.6*
O=C(CN1CCN(C(=O)CNC(=O)c2ccc3c(c2)OCO3)CC1)Nc1ccc(F)cc1	.	-18.1	53.1*	.	3.9	-0.7
COc1cc(OC)c(C(=O)C=Cc2ccc(OC)c(OC)c2)c(OC)c1	.	14.7	0.9	.	3.0	0.2
O=C(Oc1cccc(OC(=O)c2ccco2)c1)c1ccco1	-2.0	-11.8	7.9	49.3*	-6.3	-1.9
SMILES	BJeLR viability	PrP UTR inh	SSB-PriA inh	RecA splice inh	PrPC surface inh	PfHsp40 rescue
O=C(N1CCN(c2cccc(Cl)c2)CC1)C1(S(=O)(=O)c2ccc(Cl)cc2)CC1	-10.9	-88.9	-3.0	.	-8.5	83.3*
Cc1ccc(NC(=O)C2CCN(c3cnc4ccccc4n3)CC2)cc1Cl	.	.	-19.0	.	.	.
Oc1cc(Cl)ccc1Oc1ccc(Cl)cc1Cl	-3.6	-5.0	-29.6	21.5	-2.9	263.0*
O=C(NCc1csc2ncnn12)c1ccc(-n2cncn2)nn1	.	.	11.0	.	.	.
O=C(COc1cccc2cccnc12)N1CCc2ccccc2C1	0.1	-0.1	-9.3	2.5	-3.0	-0.8
O=C(c1ccc(N2CCCCC2)c([N+](=O)[O-])c1)N(Cc1ccccc1)c1ccccn1	2.8	-18.0	52.1*	10.9	5.0	-0.1
Nc1ccc(C(=O)OCC(=O)N2CCOCC2)cc1[N+](=O)[O-]	-0.3	-69.4	-3.6	10.8	-21.9	47.4*
OCCOCc1ccc(O)c2ncccc12	.	.	139.5*	.	.	.
COc1ccc(/C=C/C(=O)O)cc1S(=O)(=O)N(CCO)CCO	.	.	-3.0	.	.	.
C=CCn1c(SCC(=O)Nc2ccc(Cl)cc2)nc2scc(-c3ccc(C)o3)c2c1=O	.	.	-4.0	.	.	.
CCOC(=O)N1CCN(c2cc(NCCC(=O)O)c3c4c(onc24)-c2ccccc2C3=O)CC1	.	-7.2	71.0	.	.	0.5
O=P1(c2ccccc2)Nc2ccccc2N1c1ccccc1 (stereo unspecified)	.	-21.9	57.0*	.	-7.2	-0.8
CCCCS/C(=C(/C#N)C(N)=O)c1cc2c([nH]1)CCCC2	1.8	0.0	-13.2	35.7*	-10.6	0.2
COc1cc2nc(N(CCCN(C)C)C(=O)c3ccc(C(=O)c4ccccc4)cc3)sc2cc1OC	1.1	-5.4	37.0*!	-1.6	-6.9	-0.3
O=C1CCC(=O)N1Cc1csc(N2CCOCC2)n1	.	.	-17.0	.	.	.
CS(=O)(=O)N1CCC(C(=O)Nc2nc3c(s2)CCC3)CC1	.	.	-2.0	.	.	.
CCCCC(=O)NNC(=S)NC(=O)c1ccc([N+](=O)[O-])cc1	3.1	7.5	5.4	-4.4	-10.4	-0.1
COc1ccc(-c2c(C)oc3cc(OCCN4CCN(CCO)CC4)ccc3c2=O)cc1OC	.	.	-11.0	.	.	.
O=C(c1cc2ccccc2o1)N(Cc1ccco1)Cc1cccs1	7.5	-8.3	-32.5	19.9	-8.3	164.8*
COc1ccc(N=c2cc(-c3ccc(O)cc3)oc3ccccc23)cc1	2.4	-8.8	42.5*	6.9	-8.1	3.3
O=C(CN1C(=O)CCC1=O)Nc1ccc(-c2nc3ccccc3s2)c(O)c1	.	.	-23.0	.	.	.
COC(=O)c1ccc(NC(=O)C(=O)NCCCn2ccnc2-c2ccccc2)cc1	.	.	-6.0	.	.	.
O=C1CCCc2cc3c(cc21)CCCC3	.	-18.8	-12.9	.	-0.9	33.4*
O=C(c1ccc(F)cc1Cl)N1CCC(Cn2cccn2)CC1	.	.	37.0*	.	.	.
COc1cccc2c1O[C@@H](C)C(=O)N(c1cccc(Br)c1)C2	.	.	0.0	.	.	.
SMILES	BJeLR viability	PrP UTR inh	SSB-PriA inh	RecA splice inh	PrPC surface inh	PfHsp40 rescue
COc1ccc(Nc2cc(C)nc(Nc3ccc(NS(=O)(=O)c4cc(C(C)(C)C)ccc4OC)cc3)n2)cc1	.	.	43.0*	.	.	.
CCOC(=O)c1sc(-c2ccc(C(F)(F)F)cc2)nc1O	11.8	-68.6	-8.5	-444.0	-12.4	132.4*
O=C(Nc1ccc(Nc2ccccc2)cc1)C(=O)c1c[nH]c2ccccc12	.	.	48.0*	.	.	.
COc1ccc(C(=O)N2CCN(c3nccn3-c3ccc(C)cc3)CC2)c(OC)c1	.	.	38.0*	.	.	.
O=C(Nc1cccs1)Nc1ccccc1-c1ccc(=O)[nH]n1	.	.	-2.0	.	.	.
O=C(Oc1ccc(-c2nnco2)cc1)c1ccco1	-7.9	-27.4	-13.6	46.8*	0.3	-4.4
CC1CN(S(=O)(=O)c2ccc(C(=O)NCCCn3ccnc3)cc2)CC(C)O1 (stereo unspecified)	70.8*	-17.5	-24.6	-1.5	-4.9	.
CCOc1ccc2[nH]cc(S(=O)(=O)c3ccc(F)cc3)c(=O)c2c1	2.5	-13.5	-7.7	-1.0	-4.8	0.8
O=C(NCCCn1ccnc1)c1ccc(N2CCCCCC2)c([N+](=O)[O-])c1	71.2*	-9.5	32.6	1.2	-22.6	0.9
O=C(CN1CC[n+]2c(-c3cccs3)csc21)c1ccc(-c2ccccc2)cc1	6.2	-2.7	5.2	16.1	3.0	400.8*

Bioassay records from PubChem BioAssay.
